# PubChem BioAssay (NCATS)
# A number with no mark means an inactive call. Records with an inconclusive call do not appear. The source made the active and inactive calls. Calls come from the whole dose curve; as a rule, active = well fitted curve in the direction sought with a large enough effect; inconclusive = small, poorly fitted or top-dose-only effect, or another doubt; inactive = no such curve, though single readings can be large; an effect the other way counts as inactive or inconclusive.
# System: not listed separately
# Assay: qHTS of Trypanosoma Brucei Inhibitors: LOPAC Validation (AID 624147); note: 0% is about no effect
# Details: purified enzyme assay, luminescence, 45 min; series mostly up to 57.5 µM; activity change, negative = inhibition: at the top concentration
# Procedure, shortened: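 Luminescence from Kinase-Glo Plus, added after a 45-minute room-temperature reaction, served as the end-point read-out. The enzyme and substrate were preincubated with compound before ADP (130 uM final) initiated turnover. Concentration-effect curves came from normalized qHTS data.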
row,Structure (SMILES),"activity change, negative = inhibition"
1,CC(C)COC(=O)OCN1C(=O)CN(CCN2CC(=O)N(COC(=O)OCC(C)C)C(=O)C2)CC1=O,-13.1%
2,Oc1ccc(O)cc1,-18.9%
3,CC(CCc1ccccc1)NCC(O)c1ccc(O)c(C(N)=O)c1 (stereo not drawn),-4.23%
4,N[C@@H](Cc1cnc[nH]1)C(=O)O,-5.61%
5,CNCCC(Oc1ccccc1C)c1ccccc1 (stereo not drawn),-7.64%
6,CCCC1O[C@@H]2C[C@H]3[C@@H]4CCC5=CC(=O)C=C[C@]5(C)[C@H]4[C@@H](O)C[C@]3(C)[C@]2(C(=O)CO)O1 (stereo partly drawn),5.42%
7,C[C@@H]1C(=O)NC2=Nc3cccc(Cl)c3CN21,2.46%
8,N[C@H](CO)C(=O)O,-1.7%
9,O=C(O)c1cc2cc(Cc3cccnc3)ccc2o1,1.69%

# Target: Glucagon-like peptide 1 receptor (Homo sapiens) (UniProt P43220)
# Sequence (P43220 whole entry, looked up): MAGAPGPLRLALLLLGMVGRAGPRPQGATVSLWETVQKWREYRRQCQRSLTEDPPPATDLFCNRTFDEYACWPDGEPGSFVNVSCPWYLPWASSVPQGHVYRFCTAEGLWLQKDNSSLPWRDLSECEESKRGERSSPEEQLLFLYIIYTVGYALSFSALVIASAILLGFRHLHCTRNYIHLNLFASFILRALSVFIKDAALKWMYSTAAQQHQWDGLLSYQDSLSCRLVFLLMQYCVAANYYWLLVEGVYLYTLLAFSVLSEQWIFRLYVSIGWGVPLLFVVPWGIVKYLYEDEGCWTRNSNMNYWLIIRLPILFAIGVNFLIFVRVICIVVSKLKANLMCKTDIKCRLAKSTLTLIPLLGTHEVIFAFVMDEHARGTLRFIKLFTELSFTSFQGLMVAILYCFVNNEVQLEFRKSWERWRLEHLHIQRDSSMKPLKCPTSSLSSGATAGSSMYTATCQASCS
# Assay: qHTS of GLP-1 Receptor Agonists: LOPAC Validation (AID 624148);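 note: 0% is about no effect; higher luminescence signal means agonism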
# Details: GLP-1R agonist cell assay; series mostly up to 46.1 µM; activation: at the top concentration
# Procedure, shortened: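 HEK293 cells stably co-expressing a cAMP-responsive luciferase reporter and a hypersensitive GLP-1R were plated 12 h at 37 °C and exposed to compounds for 4-6 hr at 37 °C, 5% CO2. Luminescence was read 12 min after adding detection reagent.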
row,Structure (SMILES),activation
1,CC(=O)O[C@H]1C[C@@H]2CC[C@@H]3[C@H](CC[C@@]4(C)[C@H]3C[C@H]([N+]3(C)CCCCC3)[C@@H]4OC(C)=O)[C@@]2(C)C[C@@H]1[N+]1(C)CCCCC1,-0.504%
2,CC1(C)CCC(NC(=O)[C@@H](N)CCC(=O)O)CC1,-1.23%
3,COc1cc(NS(C)(=O)=O)ccc1Nc1c2ccccc2nc2ccccc12,-0.55%
4,CNCCC=C1c2ccccc2CCc2ccccc21,6.4%
5,COc1cc2c(cc1O)CC[C@@H]1[C@@H]2CC[C@]2(C)[C@@H](O)CC[C@@H]12,10.5%
6,CN1C2CCC1CC(OC(=O)c1c[nH]c3ccccc13)C2 (stereo not drawn),-1.37%
7,C1CCc2nnnn2CC1,11.8%
8,C[C@]12CC[C@@H]3c4ccc(O)cc4CC[C@H]3[C@@H]1CC[C@@H]2O,4.45%
9,C[N+]1(CCCCC[N+]2(C)CCCC2)CCCC1,1.54%
10,CC(C)C[C@H]1C(=O)N2CCC[C@H]2[C@]2(O)O[C@](NC(=O)[C@@H]3C=C4c5cccc6[nH]c(Br)c(c56)C[C@H]4N(C)C3)(C(C)C)C(=O)N12,5.03%
11,CC[C@H](C)C(=O)O[C@H]1CCC=C2C=C[C@H](C)[C@H](CC[C@@H]3C[C@@H](O)CC(=O)O3)[C@H]21,-1.27%
12,Nc1cc(Cl)c(NC2=NCCN2)c(Cl)c1,0.521%
13,O=C1CCC(c2ccc(-n3ccnc3)cc2)=NN1,7.37%
14,COC(=O)[C@H]1[C@H]2C[C@H]3c4[nH]c5ccccc5c4CCN3C[C@H]2CC[C@@H]1O,-0.505%
15,CCCn1c(=O)[nH]c(=O)c2[nH]cnc21,-1.66%
16,CC(C)COC(=O)OCN1C(=O)CN(CCN2CC(=O)N(COC(=O)OCC(C)C)C(=O)C2)CC1=O,-1.84%
17,Oc1ccc(O)cc1,-0.897%
18,CC(CCc1ccccc1)NCC(O)c1ccc(O)c(C(N)=O)c1 (stereo not drawn),6.74%
19,N[C@@H](Cc1cnc[nH]1)C(=O)O,-0.951%
20,CNCCC(Oc1ccccc1C)c1ccccc1 (stereo not drawn),-1.2%
21,CCCC1O[C@@H]2C[C@H]3[C@@H]4CCC5=CC(=O)C=C[C@]5(C)[C@H]4[C@@H](O)C[C@]3(C)[C@]2(C(=O)CO)O1 (stereo partly drawn),-1.07%
22,C[C@@H]1C(=O)NC2=Nc3cccc(Cl)c3CN21,5.49%
23,N[C@H](CO)C(=O)O,-2.04%
24,O=C(O)c1cc2cc(Cc3cccnc3)ccc2o1,0.879%

# System: not listed separately
# Assay: qHTS of Nrf2 Activators: LOPAC Validation (AID 624149); note: potency is the fitted concentration of half-maximal effect; for activation: 0% is about no effect
# Details: Nrf2/ARE reporter cell assay; series mostly up to 46.1 µM; activation: at the top concentration
# Procedure, shortened: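 Following overnight seeding in 5% FBS OPTI-MEM, AREc32_Fluc cells receive compounds for a 24 hr incubation at 37 deg C with 5% CO2. Steady-Glo is added, and after 30 min at RT luminescence is recorded.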
Structure (SMILES),activation,Potency
CC(=O)O[C@H]1C[C@@H]2CC[C@@H]3[C@H](CC[C@@]4(C)[C@H]3C[C@H]([N+]3(C)CCCCC3)[C@@H]4OC(C)=O)[C@@]2(C)C[C@@H]1[N+]1(C)CCCCC1,0.683%,–
CC1(C)CCC(NC(=O)[C@@H](N)CCC(=O)O)CC1,-2.62%,–
COc1cc(NS(C)(=O)=O)ccc1Nc1c2ccccc2nc2ccccc12,14.1%,–
CNCCC=C1c2ccccc2CCc2ccccc21,12.8%,–
CCC(NC(C)C)C(O)c1ccc(O)c(O)c1 (stereo not drawn),4.15%,–
COc1cc2c(cc1O)CC[C@@H]1[C@@H]2CC[C@]2(C)[C@@H](O)CC[C@@H]12,0.13%,–
CN1C2CCC1CC(OC(=O)c1c[nH]c3ccccc13)C2 (stereo not drawn),-1.45%,–
C1CCc2nnnn2CC1,-1.19%,–
C[C@]12CC[C@@H]3c4ccc(O)cc4CC[C@H]3[C@@H]1CC[C@@H]2O,-2.42%,–
C[N+]1(CCCCC[N+]2(C)CCCC2)CCCC1,7.52%,–
CC(C)C[C@H]1C(=O)N2CCC[C@H]2[C@]2(O)O[C@](NC(=O)[C@@H]3C=C4c5cccc6[nH]c(Br)c(c56)C[C@H]4N(C)C3)(C(C)C)C(=O)N12,3.04%,–
CC[C@H](C)C(=O)O[C@H]1CCC=C2C=C[C@H](C)[C@H](CC[C@@H]3C[C@@H](O)CC(=O)O3)[C@H]21,-1.07%,–
Nc1cc(Cl)c(NC2=NCCN2)c(Cl)c1,-1.43%,–
O=C1CCC(c2ccc(-n3ccnc3)cc2)=NN1,-0.756%,–
COC(=O)[C@H]1[C@H]2C[C@H]3c4[nH]c5ccccc5c4CCN3C[C@H]2CC[C@@H]1O,-2.04%,–
CCCn1c(=O)[nH]c(=O)c2[nH]cnc21,-1.79%,–
CC(C)COC(=O)OCN1C(=O)CN(CCN2CC(=O)N(COC(=O)OCC(C)C)C(=O)C2)CC1=O,-1.99%,–
Oc1ccc(O)cc1,–,18.4 µM (active)
CC(CCc1ccccc1)NCC(O)c1ccc(O)c(C(N)=O)c1 (stereo not drawn),0.953%,–
N[C@@H](Cc1cnc[nH]1)C(=O)O,-1.9%,–
CNCCC(Oc1ccccc1C)c1ccccc1 (stereo not drawn),-1.7%,–
CCCC1O[C@@H]2C[C@H]3[C@@H]4CCC5=CC(=O)C=C[C@]5(C)[C@H]4[C@@H](O)C[C@]3(C)[C@]2(C(=O)CO)O1 (stereo partly drawn),-0.959%,–
C[C@@H]1C(=O)NC2=Nc3cccc(Cl)c3CN21,7.23%,–
N[C@H](CO)C(=O)O,-1.34%,–
O=C(O)c1cc2cc(Cc3cccnc3)ccc2o1,-1.37%,–
